The values that follow come from PubChem BioAssay AID588405 (Sanford-Burnham Center for Chemical Genomics, 2011).

Each structure is given as a SMILES string. Hit rate of the full screen: of about 360,000 compounds, about 6,200 (1.7%) were called active. The sample holds actives, similar compounds and a random draw of the others, so the mix is not that of the screen.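 How the source made its calls: active means inhibition of at least 50% at 20 µM; inactive means the rest.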

This experiment is described as follows: Peg3 promoter-driven luciferase inhibitors, primary screen, cell-based, HeLa, luciferase luminescence (AID 588405). Conditions: HeLa PEG-Prom luciferase reporter, overnight, at 20 µM, stronger effect = higher value.
Consider `Nc1nc(NC(=O)/C=C/c2ccccc2)nn1-c1ccccc1`, for which the inhibition (usually the relative decrease from the control value, in per cent) was -6.78% (inactive).

`COC(=O)c1cc(NC2c3ccccc3C(=O)N2c2ccc(Cl)cn2)cc(C(=O)OC)c1` (configuration not stated): the inhibition is -65.5% (inactive).

Turning to `CC(C)CC(N=C1NC(C)(C)Cc2ccccc21)C(=O)O` (configuration not stated), the inhibition was 0.64% (inactive).

As to `Cc1ccc(O)c(/C=N/NC(=O)COc2ccc3c(C)cc(=O)oc3c2)c1`, the inhibition was 66.5% (active).

Turning to `OC[C@@H]1CN(Cc2ccc(F)cc2)C[C@H](n2cnc3c(NC4CCCC4)ncnc32)O1`, the inhibition was 12.2% (inactive).

As to `CC(C)C(C)NC(=O)COc1nc2ccccc2nc1N(C)C1CCCCC1` (configuration not stated), the inhibition is 2.14% (inactive).

For the compound `Cc1ccccc1NC(=O)Cc1nc(COC(=O)c2ccc(C(F)(F)F)cc2)cs1`, the inhibition was -7.19% (inactive).

For the compound `C=CCn1c(C)cc(C2=NNC(=NCC)SC2)c1C`, the inhibition is 106% (active).

As for `CC1(C(=O)NS(=O)(=O)c2ccc(C#N)cc2)CCN1C(=O)c1ccc(C2CCCCC2)cc1` (configuration not stated), the inhibition was -8.94% (inactive).

For `Cn1c(Cc2csc(N)n2)nnc1SC/C=C/c1ccccc1`, the inhibition was -0.48% (inactive).

With `CCc1nc2ccc(C(=O)N(C)CCN(C)C)cn2c1N(CC)CCOC`, the inhibition is -8.52% (inactive).

With `Cc1ccccc1-c1n[nH]c(=S)n1/N=C/c1ccc(-c2ccccc2Br)o1`, the inhibition was 13.5% (inactive).

Take `O=C(O)C1=CCCN(CCON=C(c2ccccc2)c2ccccc2)C1`: the inhibition was -3.93% (inactive).

With `O=C(Nc1cccc2ccccc12)c1[nH]c(-c2ccccc2)c2c1C(=O)N(C1CC1)C2=O`, the inhibition is 52.8% (active).

`OC(c1ccc(F)cc1)c1ncc(-c2cccc(C(F)(F)F)c2)[nH]1` (configuration not stated): the inhibition was 25.3% (inactive).

Consider `COc1ccccc1Cc1c(-c2ccc(Cl)cc2)nc2ccc(Cl)cn12`, for which the inhibition was -200% (inactive).

For the compound `O=C(CCl)N(Cc1cccc([N+](=O)[O-])c1)c1cccc(Cl)c1`, the inhibition is 109% (active).

For `Cc1cccc(N2C(=O)SC(SC(=Nc3ccccc3)Nc3ccccc3)C2=O)c1` (configuration not stated), the inhibition was -30% (inactive).

In the case of `CC1(C)CCSC(/C=C/c2ccccc2)=N1`, the inhibition is 106% (active).

Consider `CCOC(=O)CCCNC(=O)CN1C(=O)NC(CCc2ccccc2)C1=O` (configuration not stated), for which the inhibition is 1.97% (inactive).

Consider `CCCS(=O)(=O)NC(=O)C1(C)CCN(C(=O)c2sccc2C)C1` (configuration not stated), for which the inhibition is -4.46% (inactive).

On to `O=C(CSc1ncnc2scc(-c3ccccc3)c12)NCc1ccc2c(c1)OCO2`, for which the inhibition is 26.7% (inactive).

With `O=C(Nc1ccccc1Cl)/C(Cl)=C(\Cl)S(=O)c1ccccc1` (configuration not stated), the inhibition was 108% (active).

For `CSCCC(c1nnnn1Cc1ccccc1)N1CCN(C/C=C/c2ccccc2)CC1` (configuration not stated), the inhibition is 11.4% (inactive).

As to `C#Cc1ccc(NC(=O)C2(C)CCN2C(=O)Cc2ccc(-c3ccccc3)cc2)cc1` (configuration not stated), the inhibition is 20.8% (inactive).

Take `COc1ccccc1/C=C/C=N/NC(=O)CN1CCN(Cc2ccccc2)CC1`: the inhibition is 3.31% (inactive).

For the compound `Cc1cc(C)c2c(Cn3ccnc3)cc(=O)oc2c1`, the inhibition was 18.3% (inactive).

As for `CC(C)Nc1ncnc2c1ncn2[C@H]1CN(Cc2ccncc2)C[C@@H](CO)O1`, the inhibition is -7.45% (inactive).

In the case of `CCCn1c2ccccc2c2cnn(CC(=O)NCCCN3CCCCC3CC)c(=O)c21` (configuration not stated), the inhibition is 17.1% (inactive).

In the case of `CNc1cncc(-c2ccc(NS(C)(=O)=O)cc2)n1`, the inhibition was 21.2% (inactive).

As to `CCCC/C=C/c1cccc2nncn12`, the inhibition is 2.91% (inactive).

Turning to `COc1ccc(C(C)(O)c2nc(-c3cc(F)cc(F)c3)cs2)cc1` (configuration not stated), the inhibition was 23.2% (inactive).

Take `O=C(NCc1ccncc1)c1ccc(NS(=O)(=O)c2cccc([N+](=O)[O-])c2)cc1`: the inhibition is -13.3% (inactive).

For the compound `O=C(C[C@H]1C[C@H](C(=O)N2CCOCC2)[C@@]2(CCC3CCCC3)c3[nH]c4ccc(Cl)cc4c3CCN2C1=O)NCc1ccco1`, the inhibition was 61.1% (active).

Take `CCCCC(=O)N(C)c1c(CC)nc2c(OCc3ccc(S(C)(=O)=O)cc3)cccn12`: the inhibition is -0.29% (inactive).

In the case of `O=C(Nc1cccc(Cc2ccccc2)c1)Nc1ccc2nc([C@@H]3O[C@H](CO)[C@@H](O)[C@H](O)[C@H]3O)[nH]c2c1`, the inhibition was -16.1% (inactive).

Take `COc1ccc(NC(=O)C(C)SCc2ccccc2)cc1` (configuration not stated): the inhibition was -27.6% (inactive).

As for `CCOC(=O)c1ccc(-c2ccc3ncnc(N(C)Cc4sccc4C)c3c2)o1`, the inhibition was 31.1% (inactive).

With `Nc1cccc(S(=O)(=O)Nc2ccc(SC(F)F)cc2)c1`, the inhibition was 8.83% (inactive).

In the case of `CC(CC(=O)O)C(=O)c1ccc(Cl)c([N+](=O)[O-])c1` (configuration not stated), the inhibition is 1.7% (inactive).

For the compound `CCCOc1ccc(F)cc1-c1cc(C(=O)Nc2ccc(F)cc2)[nH]n1`, the inhibition was -8.32% (inactive).

As to `Cc1cc2oc(=O)cc(CN(C)Cc3ccccc3)c2cc1Cl`, the inhibition is -133% (inactive).

Consider `CCn1c(SCC(=O)Nc2ccc(C)cc2)nc2nc3c(cc2c1=O)CCCC3`, for which the inhibition is 10.5% (inactive).

As to `Cc1cccc(CS(=O)(=O)c2ncc(Cl)c(C(=O)Nc3ccc(F)cc3)n2)c1`, the inhibition was 108% (active).

On to `CN(CCO)c1ccc(/C=N/Nc2nncc3ccccc23)cc1`, for which the inhibition was 63.9% (active).

For the compound `CC(C)[C@@H]1NC(=O)c2cc([N+](=O)[O-])cc(I)c2NCCC[C@@H](C(=O)NC(CC(=O)O)C(N)=O)NC(=O)[C@H](CO)NC1=O` (some centres not stated), the inhibition was 95.8% (active).

For `CC1(C(=O)NS(=O)(=O)c2ccccc2)CCN1C(=O)Cc1ccc(-c2ccccc2)cc1` (configuration not stated), the inhibition is -4.22% (inactive).

As to `CC1(C)Cc2nc3sc4c(SCC(=O)NC(c5ccccc5)c5ccccc5)ncnc4c3cc2CO1`, the inhibition is -23% (inactive).

For the compound `Cc1nc(N=C(N)N)nc2c(C)cccc12`, the inhibition is 20.3% (inactive).

As to `CN(C)C(CNC(=O)c1ccc(OCc2cn3ccccc3n2)cc1)c1ccco1` (configuration not stated), the inhibition was -55.3% (inactive).

Turning to `CCCNC(=S)N1CCC(NC(=O)C23CC4CC(CC(C4)C2)C3)CC1`, the inhibition was 8.28% (inactive).

On to `CCOC(=O)C1=CC[C@@H](c2ccncc2)N(S(=O)(=O)c2ccc(C)cc2)C1`, for which the inhibition is 27.8% (inactive).

`CN(C)CCCN(C(=O)c1ccc(S(=O)(=O)N2CCCCCC2)cc1)c1nc2ccc(Br)cc2s1`: the inhibition is 57.8% (active).

In the case of `CCOC(=O)c1ccn(S(=O)(=O)c2ccc(C)cc2)c1-c1ccccc1`, the inhibition is -0.12% (inactive).

Take `Brc1ccc2nc(-c3ccccc3)c(Cc3ccccc3)n2c1`: the inhibition was -51% (inactive).

For the compound `CCOc1ccc(-c2nc(N)ncc2-c2ccccc2OC)c(O)c1`, the inhibition is 1.53% (inactive).

In the case of `COc1ccc(OC)c(NC(=O)N[C@H](Cc2ccccc2)C(=O)NN)c1`, the inhibition was 9.08% (inactive).

For the compound `CN(Cc1ccc(F)cc1)C(=O)CN1C(=O)c2ccccc2S1(=O)=O`, the inhibition was 1.25% (inactive).

As for `Cc1ccc(-c2cn3cc(C)ccc3n2)cc1`, the inhibition is 88.8% (active).

In the case of `c1ccc(-n2cccc2)c(N2CCCCC2)c1`, the inhibition was 2.67% (inactive).

For the compound `CC(C)CNC(=O)C(=O)NCC(c1ccc2c(c1)OCO2)N1CCOCC1` (configuration not stated), the inhibition is -15.4% (inactive).

Take `Cc1ccc2nc(-c3ccco3)c(Cc3cccc(Cl)c3)n2c1`: the inhibition was -203% (inactive).

`COc1ccc(C2=NO[C@@H]3C(=O)N(Cc4ccccc4)C(=O)[C@H]23)cc1OC`: the inhibition was 21.8% (inactive).

On to `COc1ccc(OC)c(Cc2cnc3nc(N)nc(N)c3c2C)c1`, for which the inhibition is 54.3% (active).

For `O=C(C1CCN(c2nnc(-n3cccc3)s2)CC1)N1CCc2ccccc2C1`, the inhibition is 14.8% (inactive).

On to `CC1(C(=O)NS(=O)(=O)c2cccc(F)c2)CCN1C(=O)Cc1ccc(Cl)cc1Cl` (configuration not stated), for which the inhibition was -4.9% (inactive).

Regarding `CC(=O)N1CCN(Cc2cc(=O)oc3cc(C)ccc23)CC1`, the inhibition was -2.53% (inactive).

Take `CC(=O)Nc1ccc(-c2csc(NC(=O)Nc3ccccc3)n2)cc1`: the inhibition was 102% (active).

For `COc1ccccc1-c1c(C#N)c(N)nc2c1CCC2`, the inhibition was 8.52% (inactive).

`CCOC(=O)c1sc(C)c2c1NC(C)(c1cccc3ccccc13)NC2=O` (configuration not stated): the inhibition is 34.8% (inactive).

On to `CCOc1cc(-c2conc2N)cc(OCC)c1OCC`, for which the inhibition is 10.1% (inactive).

As for `O=[N+]([O-])c1ccc(CN2CC(N3CC=CC3)CS2(=O)=O)cc1` (configuration not stated), the inhibition is -12% (inactive).

In the case of `Cc1nnc(SCC(=O)N2c3ccccc3C(C)(c3ccc(Cl)cc3)CC2(C)C)s1` (configuration not stated), the inhibition is 51.1% (active).

In the case of `NCCCNC(=S)NCCCN(Cc1ccc(Cl)cc1)c1ccc(Br)cn1`, the inhibition was 85.8% (active).

Turning to `COc1cc(Cl)c(C)cc1NC(=O)CSc1nnc(-c2ccco2)n1CC(C)C`, the inhibition was 12.4% (inactive).

On to `Cc1nnc(NC(=O)C(c2ccccc2)c2ccccc2)s1`, for which the inhibition was -0.94% (inactive).

Turning to `O=C(NCc1ccco1)c1cccc(-c2ccc3nncn3c2)c1`, the inhibition is 6.82% (inactive).

Consider `Cc1c(C)n(Cc2ccc(Cl)cc2)c2ccc(C(=O)NCCCN3CCOCC3)cc12`, for which the inhibition was 47.1% (inactive).

Turning to `Cc1c(C(=O)NCc2ccc(C#N)cc2)sc(=O)n1Cc1ccc(C(=O)N(C)C)cc1`, the inhibition is 7.87% (inactive).

As to `CCCS(=O)(=O)NC(=O)C1(C)CCCN(C(=O)c2ccnc(Cl)c2)C1` (configuration not stated), the inhibition is -1.18% (inactive).

Consider `Cc1cccc(-n2ncc(Cl)c(Cl)c2=O)c1`, for which the inhibition is 109% (active).

For `Cc1ccccc1Cn1c(C)c(C(=O)NCc2cccc(C(F)(F)F)c2)sc1=O`, the inhibition was -0.27% (inactive).

In the case of `FC(F)(F)Oc1ccccc1C(c1nnnn1C1CCCCC1)N1CCN(C/C=C/c2ccccc2)CC1` (configuration not stated), the inhibition was -12.9% (inactive).

As for `CCCCN1CC(N2CCN(Cc3cccc(C)c3)CC2)CS1(=O)=O` (configuration not stated), the inhibition was -1.8% (inactive).

`COc1ccc(C2CC(c3cccc(OC)c3)=NN2c2ccc(S(N)(=O)=O)cc2)cc1` (configuration not stated): the inhibition is -21.8% (inactive).

Turning to `Cc1nc2c(c(C)nn2-c2ccccc2)c(C)c1C`, the inhibition was 21.8% (inactive).

`CC(C#N)OC(=O)c1cccnc1SCC(=O)Nc1ccc2c(c1)OCO2` (configuration not stated): the inhibition was -92% (inactive).
